Laboratory results: PubChem BioAssay AID624260 (Broad Institute, 2012)
In all, about 44,000 compounds went through this assay and about 30 (0.07%) were called active. Inconclusive results (about 1%) are left out. The list comes from a sample in which actives are over-represented; it also holds similar structures and randomly drawn compounds. Values without a mark were called inactive. Cut-off read from the data, not from the text of the source: active = inhibition above about 54% (passing the limit was not always enough); inconclusive = no clear call, values can overlap the other calls.

biological target: Histone-lysine N-methyltransferase NSD2 (Homo sapiens) (UniProt O96028); test: NSD2 histone methyltransferase activity blockers – biochemical, plate reader, single point, primary screen (AID 624260); conditions: NSD2-SET H3K36me1 DELFIA fluorescence, at 12.5 µM, active compounds read high;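 note: inhibitors reduce the monomethyl H3K36 fluorescence signal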
Sequence (O96028 whole entry, looked up): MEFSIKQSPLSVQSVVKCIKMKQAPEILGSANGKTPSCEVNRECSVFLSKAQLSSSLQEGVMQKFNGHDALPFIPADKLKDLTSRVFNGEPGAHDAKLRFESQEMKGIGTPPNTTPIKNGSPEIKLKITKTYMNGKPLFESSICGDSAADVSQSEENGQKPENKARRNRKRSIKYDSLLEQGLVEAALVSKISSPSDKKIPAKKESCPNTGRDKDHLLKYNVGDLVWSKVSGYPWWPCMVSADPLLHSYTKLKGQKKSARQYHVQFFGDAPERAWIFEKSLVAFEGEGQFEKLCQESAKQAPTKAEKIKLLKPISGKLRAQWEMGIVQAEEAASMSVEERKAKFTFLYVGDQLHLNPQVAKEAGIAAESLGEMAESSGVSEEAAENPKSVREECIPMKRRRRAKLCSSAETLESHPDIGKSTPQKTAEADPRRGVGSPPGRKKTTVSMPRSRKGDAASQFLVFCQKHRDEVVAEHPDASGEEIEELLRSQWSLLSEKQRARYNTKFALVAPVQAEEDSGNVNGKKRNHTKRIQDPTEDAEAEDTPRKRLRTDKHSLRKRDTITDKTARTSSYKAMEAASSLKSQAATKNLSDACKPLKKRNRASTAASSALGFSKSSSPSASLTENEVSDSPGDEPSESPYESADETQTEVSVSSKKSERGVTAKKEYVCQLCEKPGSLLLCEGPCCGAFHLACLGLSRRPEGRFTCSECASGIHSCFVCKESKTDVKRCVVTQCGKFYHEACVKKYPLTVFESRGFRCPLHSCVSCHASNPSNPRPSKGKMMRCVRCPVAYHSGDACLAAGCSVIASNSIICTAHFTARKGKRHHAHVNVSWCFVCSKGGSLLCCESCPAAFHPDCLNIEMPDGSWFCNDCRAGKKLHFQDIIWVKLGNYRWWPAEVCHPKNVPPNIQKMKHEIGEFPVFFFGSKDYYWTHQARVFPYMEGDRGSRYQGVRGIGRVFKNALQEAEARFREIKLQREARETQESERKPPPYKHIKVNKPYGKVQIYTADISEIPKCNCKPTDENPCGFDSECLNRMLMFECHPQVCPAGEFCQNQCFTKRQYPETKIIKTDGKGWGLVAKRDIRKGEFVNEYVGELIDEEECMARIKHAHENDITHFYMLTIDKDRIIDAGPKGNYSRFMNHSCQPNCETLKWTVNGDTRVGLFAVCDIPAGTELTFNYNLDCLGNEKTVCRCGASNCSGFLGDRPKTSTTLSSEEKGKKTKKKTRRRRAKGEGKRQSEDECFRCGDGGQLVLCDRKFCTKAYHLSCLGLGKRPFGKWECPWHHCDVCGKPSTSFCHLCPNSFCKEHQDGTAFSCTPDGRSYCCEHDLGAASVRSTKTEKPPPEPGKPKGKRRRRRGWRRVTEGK

Question: With COc1ccc(S(=O)(=O)N[C@@H]2C=C[C@@H](CC(=O)N3CCc4ccccc4C3)O[C@@H]2CO)cc1 as the molecule, how does the inhibition read?
Answer: 3.25%

Question: CC(C)NC(=O)N(C)C[C@H]1Oc2cc(C#Cc3ccccn3)ccc2S(=O)(=O)N([C@H](C)CO)C[C@@H]1C was tested. Which inhibition did it give?
Answer: 4.46%

Question: Which inhibition does the source give for COc1ccc(S(=O)(=O)Nc2ccc3c(c2)C(=O)N([C@@H](C)CO)C[C@H](C)[C@H](CN(C)Cc2ccc4c(c2)OCO4)OCCCC[C@H](C)O3)cc1 here?
Answer: 2.05%

Question: With C[C@@H]1CN([C@@H](C)CO)C(=O)Cc2cc(NC(=O)Nc3ccc4c(c3)OCO4)ccc2O[C@H]1CN(C)S(=O)(=O)c1ccc(F)cc1 as the molecule, how does the inhibition read?
Answer: 5.36%

Question: For COc1ccc(NC(=O)N(C)C[C@@H]2OCc3ccccc3-c3c(n(C)c4ccccc34)C(=O)N([C@H](C)CO)C[C@H]2C)cc1, which inhibition is on record?
Answer: -10.2%

Question: How did the inhibition turn out when C[C@H](CO)N1C[C@H](C)[C@@H](CN(C)C(=O)Nc2ccccc2)Oc2ncc(C3=CCCC3)cc2C1=O was run?
Answer: -0.747%

Question: With CCCN(C)C[C@H]1Oc2cc(C#CCC3CCCC3)ccc2S(=O)(=O)N([C@@H](C)CO)C[C@@H]1C as the molecule, how does the inhibition read?
Answer: 1.41%

Question: C[C@H](CO)N1C[C@H](C)[C@@H](CN(C)S(=O)(=O)c2ccccc2)Oc2ncc(-c3ccncc3)cc2C1=O was tested. Which inhibition did it give?
Answer: 4.23%

Question: How did the inhibition turn out when CCC(=O)N(C)C[C@@H]1Oc2ncc(C3=CCCC3)cc2C(=O)N([C@H](C)CO)C[C@@H]1C was run?
Answer: -1.76%

Question: How did the inhibition turn out when C[C@@H]1CN([C@@H](C)CO)C(=O)Cc2cc(NC(=O)CCCCCC(=O)Nc3ccccc3N)ccc2O[C@H]1CN(C)Cc1ccc(Cl)c(Cl)c1 was run?
Answer: -4.04%

Question: For C[C@H](CO)N1C[C@H](C)[C@H](CN(C)C(=O)Nc2ccc3c(c2)OCO3)Oc2cc(C#Cc3ccncc3)ccc2S1(=O)=O, which inhibition is on record?
Answer: 2.61%

Question: With C[C@H](CO)N1C[C@H](C)[C@@H](CN(C)C(=O)C2CC2)Oc2cc(-c3cccc(C#N)c3)ccc2S1(=O)=O as the molecule, how does the inhibition read?
Answer: -3.58%

Question: Which inhibition does the source give for COc1cccc(S(=O)(=O)N[C@H]2CC[C@H](CC(=O)NC3CCC3)O[C@H]2CO)c1 here?
Answer: 8.91%

Question: Which inhibition does the source give for C[C@H]1CN([C@@H](C)CO)S(=O)(=O)c2ccc(Br)cc2O[C@H]1CN(C)C(=O)c1cnccn1 here?
Answer: -5.84%

Question: C[C@@H]1CN([C@H](C)CO)S(=O)(=O)c2ccc(/C=C/c3ccccc3)cc2O[C@@H]1CN(C)C(=O)Nc1ccc(F)cc1 was tested. Which inhibition did it give?
Answer: -10.2%

Question: How did the inhibition turn out when Cc1noc(C)c1NC(=O)N(C)C[C@@H]1OCCCC[C@H](C)Oc2ccc(NC(=O)C3CCCCC3)cc2C(=O)N([C@H](C)CO)C[C@@H]1C was run?
Answer: 3.93%

Question: With COc1ccc(NC(=O)N(C)C[C@@H]2Oc3ccc(NC(=O)Cc4cn(C)c5ccccc45)cc3CC(=O)N([C@@H](C)CO)C[C@H]2C)cc1 as the molecule, how does the inhibition read?
Answer: -6.14%
